Inconclusive results are not listed. The source made the active and inactive calls. The call rests on the fitted dose curve; in most records, active means well fitted curve in the direction sought with a large enough effect; inconclusive means small, poorly fitted or top-dose-only effect, or another doubt; inactive means no such curve, though single readings can be large; an effect the other way counts as inactive or inconclusive.
Columns and labels:
[1] = biological target: Rap guanine nucleotide exchange factor 3 (Homo sapiens) (UniProt O95398); assay: Confirmatory qHTS for agonist of cAMP-regulated guanine nucleotide exchange factor 3 (EPAC1) (AID 1645881); settings: EPAC1 Rap1B BODIPY-GDP exchange fluorescence; series mostly up to 154 µM;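 further: EPAC1 catalysed release of BODIPY-GDP from Rap1B seen as fluorescence loss; 100% = effect of cAMP agonist control; nearly all actives have a fitted effect of over 75% in size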
Rap guanine nucleotide exchange factor 3 (Homo sapiens), sequence (O95398 whole entry, looked up): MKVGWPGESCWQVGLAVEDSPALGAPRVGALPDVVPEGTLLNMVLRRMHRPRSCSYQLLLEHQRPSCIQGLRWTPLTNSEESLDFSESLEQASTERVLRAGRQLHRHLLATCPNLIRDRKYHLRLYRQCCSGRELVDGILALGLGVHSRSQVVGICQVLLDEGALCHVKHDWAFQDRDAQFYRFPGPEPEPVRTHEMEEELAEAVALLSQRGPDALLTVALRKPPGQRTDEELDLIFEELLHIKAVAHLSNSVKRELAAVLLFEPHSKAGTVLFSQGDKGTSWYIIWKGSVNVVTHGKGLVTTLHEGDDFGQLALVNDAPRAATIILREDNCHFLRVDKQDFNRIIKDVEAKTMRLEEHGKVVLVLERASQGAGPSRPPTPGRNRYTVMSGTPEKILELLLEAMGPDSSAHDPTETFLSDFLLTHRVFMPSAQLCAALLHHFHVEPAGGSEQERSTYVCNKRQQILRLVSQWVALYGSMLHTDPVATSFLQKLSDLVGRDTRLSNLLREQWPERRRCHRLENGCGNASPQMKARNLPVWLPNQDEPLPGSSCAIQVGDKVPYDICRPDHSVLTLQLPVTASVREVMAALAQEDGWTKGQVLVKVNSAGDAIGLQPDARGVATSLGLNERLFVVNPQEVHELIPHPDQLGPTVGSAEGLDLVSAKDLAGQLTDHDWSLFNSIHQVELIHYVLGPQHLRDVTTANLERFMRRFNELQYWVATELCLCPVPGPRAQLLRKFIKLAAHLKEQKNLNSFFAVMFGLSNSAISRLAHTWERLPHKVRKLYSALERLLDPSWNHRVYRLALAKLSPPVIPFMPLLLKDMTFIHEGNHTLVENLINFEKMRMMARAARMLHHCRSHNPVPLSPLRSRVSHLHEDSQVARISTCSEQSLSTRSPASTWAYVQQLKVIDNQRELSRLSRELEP

[2] = biological target: Rap guanine nucleotide exchange factor 4 (Homo sapiens) (UniProt Q8WZA2); assay: Confirmatory qHTS for agonist of cAMP-regulated guanine nucleotide exchange factor 4 (EPAC2) (AID 1645884); settings: EPAC2 GEF activity, Rap1B-BODIPY-GDP fluorescence; series mostly up to 154 µM;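 further: nucleotide exchange releases bodipy-GDP from Rap1 and this lowers its fluorescence; on the % scale 0 is the no-effect control and ±100 the full control effect; nearly all actives have a fitted effect of over 65% in size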
Rap guanine nucleotide exchange factor 4 (Homo sapiens), sequence (Q8WZA2 whole entry, looked up): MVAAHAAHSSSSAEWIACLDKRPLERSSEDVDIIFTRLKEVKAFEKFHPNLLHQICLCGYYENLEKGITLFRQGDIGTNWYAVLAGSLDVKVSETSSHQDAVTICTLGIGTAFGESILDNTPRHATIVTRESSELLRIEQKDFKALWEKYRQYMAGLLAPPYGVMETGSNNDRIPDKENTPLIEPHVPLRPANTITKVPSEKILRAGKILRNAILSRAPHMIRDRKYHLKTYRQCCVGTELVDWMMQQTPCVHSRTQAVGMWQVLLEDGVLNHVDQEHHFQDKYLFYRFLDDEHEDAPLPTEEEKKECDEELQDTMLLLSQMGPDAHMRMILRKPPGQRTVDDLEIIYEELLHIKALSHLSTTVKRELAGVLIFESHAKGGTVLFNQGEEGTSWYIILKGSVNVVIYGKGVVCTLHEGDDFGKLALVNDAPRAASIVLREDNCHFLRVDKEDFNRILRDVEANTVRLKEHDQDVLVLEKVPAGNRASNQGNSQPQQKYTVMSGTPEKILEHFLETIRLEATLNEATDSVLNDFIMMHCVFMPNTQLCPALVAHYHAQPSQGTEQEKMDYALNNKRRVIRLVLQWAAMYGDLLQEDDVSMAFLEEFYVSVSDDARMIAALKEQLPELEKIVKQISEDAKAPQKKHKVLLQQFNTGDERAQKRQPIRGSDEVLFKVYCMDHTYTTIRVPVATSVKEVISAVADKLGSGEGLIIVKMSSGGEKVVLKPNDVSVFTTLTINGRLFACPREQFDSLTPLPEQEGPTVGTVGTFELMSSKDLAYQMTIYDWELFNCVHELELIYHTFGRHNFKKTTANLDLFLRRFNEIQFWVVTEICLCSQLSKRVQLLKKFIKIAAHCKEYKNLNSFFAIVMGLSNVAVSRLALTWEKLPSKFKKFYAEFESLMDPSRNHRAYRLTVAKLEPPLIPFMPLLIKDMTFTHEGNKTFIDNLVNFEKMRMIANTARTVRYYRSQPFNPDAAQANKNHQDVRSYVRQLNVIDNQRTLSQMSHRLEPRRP

[3] = biological target: Rap guanine nucleotide exchange factor 4 (Homo sapiens) (UniProt Q8WZA2); assay: Confirmatory qHTS for antagonist of cAMP-regulated guanine nucleotide exchange factor 4 (EPAC2) (AID 1645885); settings: EPAC2 Rap1B-BODIPY-GDP exchange fluorescence, biochemical; series mostly up to 12.7 µM; further: nearly all actives have a fitted effect of over 25% in size; further: potency means the concentration at half of the fitted maximal effect; on activity change, negative = inhibition: on the % scale 0 is the no-effect control and ±100 the full control effect
[4] = biological target: Rap guanine nucleotide exchange factor 3 (Homo sapiens) (UniProt O95398); assay: Counterscreen qHTS for antagonist of cAMP-regulated guanine nucleotide exchange factor 3 (EPAC1) (AID 1645888); settings: Rap1B-BODIPY-GDP nucleotide exchange, fluorescence; series mostly up to 154 µM;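 further: fluorescence loss as bound BODIPY-GDP is released from Rap1B; % of control where 0% means no effect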
Method in brief: (§1)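 Rap1B–BODIPY-GDP (250 nM) with 50 uM GDP; compounds pin-transferred to 9.74 nM–152 uM final (activator) or from 7.32 nM upwards (inhibitor). Fluorescence Ex/Em 480/540 nm read at 5 and 30 min, then after adding cAMP or buffer, at room temperature.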

[5] = biological target: Rap guanine nucleotide exchange factor 3 (Homo sapiens) (UniProt O95398); assay: Counterscreen qHTS for agonist of cAMP-regulated guanine nucleotide exchange factor 3 (EPAC1) (AID 1645889); settings: EPAC1 Rap1B-BODIPY-GDP exchange, fluorescence; series mostly up to 154 µM; further: nearly all actives have a fitted effect of over 40% in size; further: potency means the concentration at half of the fitted maximal effect; on activation: % of control where 0% means no effect
Method in brief: as §1

Cc1ccc(C(=O)c2no[n+]([O-])c2C(=O)c2ccc(C)cc2)cc1
inactive: Potency [1] | Potency [2] | Potency [3] | Potency [4] | Potency [5]

Cc1ccc(CN(C(=O)COc2cccc([N+](=O)[O-])c2)c2ccccn2)cc1
inactive: Potency [1] | Potency [2] | outcome [3] inactive [at 12.7 µM] | Potency [4] | Potency [5]

C/C=C/c1cc(OC)c2c(c1)[C@H](C)[C@@H](c1ccc(O)c(OC)c1)O2
inactive: Potency [1] | Potency [2] | Potency [3] | Potency [4] | Potency [5]

Cc1ccc(C)n1-c1ccc(C(=O)/C=C/N(C)C)cc1
inactive: Potency [1] | activation [2] 4.94% [at 17.1 µM, percent relative to cAMP agonist control] | Potency [3] | activity change, negative = inhibition [4] -17.3% [at 30.8 µM] | activation [5] 0.307% [at 30.8 µM]

COc1cccc(C(=O)Nc2nnc(S(=O)(=O)Nc3cccc(C)c3)s2)c1
inactive: Potency [1] | Potency [2] | Potency [3] | Potency [4] | Potency [5]

COC(=O)c1c(SC)nc2ccccc2c1OCc1ccc(C)cc1
active: Potency [5] 17.8 µM
inactive: Potency [1] | Potency [2] | Potency [3] | Potency [4]

CC1C(=O)N(Cc2cn(Cc3ccco3)nn2)CCS(=O)(=O)N1Cc1ccc(-c2cccnc2)cc1 (stereo not given)
inactive: Potency [1] | activation [2] -1.85% [at 17.1 µM, percent relative to cAMP agonist control] | Potency [3] | activity change, negative = inhibition [4] 0.588% [at 30.8 µM] | activation [5] 21.5% [at 30.8 µM]

CCOC(=O)C1=C(N)OC2=C(C(=O)CCC2)C1c1sccc1C (stereo not given)
inactive: Potency [1] | activation [2] 4.2% [at 17.1 µM, percent relative to cAMP agonist control] | Potency [3] | activity change, negative = inhibition [4] -19.9% [at 30.8 µM] | activation [5] -1.77% [at 30.8 µM]

O=C1NC[C@H](Cc2ccc(O)cc2)N(C[C@@H]2CCCN2C[C@H](Cc2ccc(O)cc2)N2C[C@H](Cc3ccccc3)N(CC3CCCCC3)C(=O)C2=O)C1=O
inactive: Potency [1] | activation [2] -4.51% [at 17.1 µM, percent relative to cAMP agonist control] | Potency [3] | activity change, negative = inhibition [4] -13.5% [at 30.8 µM] | activation [5] 17.8% [at 30.8 µM]

COc1ccc(S(=O)(=O)NC(=O)C2(C)CCN2C(=O)C2(c3ccccc3)CCCC2)cc1 (stereo not given)
inactive: Potency [1] | activation [2] -3.86% [at 17.1 µM, percent relative to cAMP agonist control] | Potency [3] | activity change, negative = inhibition [4] -2.65% [at 30.8 µM] | activation [5] -0.406% [at 30.8 µM]

Cc1cc(Cl)ccc1OCCCC(=O)OCC(=O)c1c(N)n(C)c(=O)n(C)c1=O
inactive: Potency [1] | activation [2] 11.9% [at 17.1 µM, percent relative to cAMP agonist control] | Potency [3] | activity change, negative = inhibition [4] -16.7% [at 30.8 µM] | activation [5] 27.4% [at 30.8 µM]

CCc1cccc(C)c1Nc1c(-c2ccsc2)nc2ncccn12
inactive: Potency [1] | Potency [2] | outcome [3] inactive [at 12.7 µM] | Potency [4] | Potency [5]

Cc1ccc(/C=C/C(=O)Nc2nnc(SCc3ccc(C#N)cc3)s2)o1
inactive: Potency [1] | Potency [2] | Potency [3] | Potency [4] | Potency [5]

COc1ccc(C(C)(NC(C)=O)c2nc(-c3cc(F)cc(F)c3)cs2)cc1 (stereo not given)
inactive: Potency [1] | activation [2] 0% [at 17.1 µM, percent relative to cAMP agonist control] | Potency [3] | activity change, negative = inhibition [4] -9.04% [at 30.8 µM] | activation [5] 15% [at 30.8 µM]

CC1(Cc2cc(Cl)ccc2C(F)(F)F)C(=O)Nc2cc(F)ccc21 (stereo not given)
inactive: Potency [1] | activation [2] 5.2% [at 17.1 µM, percent relative to cAMP agonist control] | Potency [3] | activity change, negative = inhibition [4] -15.8% [at 30.8 µM] | activation [5] 12.6% [at 30.8 µM]

COc1ccc(-c2[nH]c(-c3ccc(F)cc3)nc2SCC(=O)Nc2ccc(OC)c(OC)c2)cc1
inactive: Potency [1] | Potency [2] | Potency [3] | Potency [4] | Potency [5]

C=CCn1cc(C(=O)N2CCc3ccccc3C2)c(=O)c2cc(S(=O)(=O)N(CC)CC)ccc21
inactive: Potency [1] | Potency [2] | Potency [3] | Potency [4] | Potency [5]

COc1cc(/C=C(\C#N)c2nc3ccc(C)cc3[nH]2)ccc1OCc1ccc(C)cc1
inactive: Potency [1] | Potency [2] | Potency [3] | Potency [4] | Potency [5]

CCCn1nc([N+](=O)[O-])c(C(C#N)c2nc3ccccc3o2)c(Cl)c1=O (stereo not given)
inactive: Potency [1] | Potency [2] | Potency [4] | Potency [5]
active: Potency [3] 37.9 µM

O=C(Nc1nc(-c2ccc(Cl)cc2)cs1)C1=COCCO1
inactive: Potency [1] | activation [2] 5.12% [at 17.1 µM, percent relative to cAMP agonist control] | Potency [3] | activity change, negative = inhibition [4] -14.7% [at 30.8 µM] | activation [5] 13.1% [at 30.8 µM]

C/C(=N\NC(=O)c1cc2ccccc2cc1O)c1ccc(C)o1
inactive: Potency [1] | activation [2] -0.964% [at 17.1 µM, percent relative to cAMP agonist control] | Potency [3] | activity change, negative = inhibition [4] -5.69% [at 30.8 µM] | activation [5] 28.4% [at 30.8 µM]

Fc1ccc(-c2nc3ccc(Br)cn3c2Cc2cccc(F)c2)cc1
inactive: Potency [1] | Potency [2] | Potency [3] | Potency [4] | Potency [5]

COC(=O)c1cc(Sc2c(Cl)cccc2Cl)ccn1
active: Potency [3] 30.1 µM
inactive: Potency [1] | Potency [2] | Potency [4] | Potency [5]

CC(=O)/C(=N/Nc1ccccc1)Sc1nnc(CCc2ccccc2)n1-c1ccccc1
inactive: Potency [1] | Potency [2] | Potency [3] | Potency [4] | Potency [5]

Cc1ccc(/C=C(\CCC(=O)O)c2nc3ccccc3s2)cc1[N+](=O)[O-]
inactive: Potency [1] | activation [2] 6.79% [at 17.1 µM, percent relative to cAMP agonist control] | Potency [3] | activity change, negative = inhibition [4] -11.2% [at 30.8 µM] | activation [5] 0.0676% [at 30.8 µM]

COc1ccccc1C(CCN(Cc1ccccc1)C(C)=O)c1ccco1 (stereo not given)
inactive: Potency [1] | activation [2] 8.17% [at 17.1 µM, percent relative to cAMP agonist control] | Potency [3] | activity change, negative = inhibition [4] -15.7% [at 30.8 µM] | activation [5] 10.4% [at 30.8 µM]

Cc1cccc2sc(N(CCCN(C)C)C(=O)CCS(=O)(=O)c3ccccc3)nc12
inactive: Potency [1] | Potency [2] | Potency [3] | Potency [4] | Potency [5]

CCc1nnc(NS(=O)(=O)c2ccc(NCc3cc(Cl)cc(Cl)c3O)cc2)s1
inactive: Potency [1] | Potency [2] | Potency [4] | Potency [5]
active: Potency [3] 5.36 µM

COc1ccc(-c2nc3ccccc3n2CCC(C)C)cc1OC
inactive: Potency [1] | Potency [2] | Potency [3] | Potency [4] | Potency [5]

CC(C)(C)c1ccc(OCc2ccc(C(=O)N/N=C/c3ccc(O)c(O)c3)cc2)cc1
inactive: Potency [1] | activation [2] -9.36% [at 17.1 µM, percent relative to cAMP agonist control] | Potency [3] | activity change, negative = inhibition [4] -20.9% [at 30.8 µM] | activation [5] 10.5% [at 30.8 µM]

CCOC(=O)C1=C(C)N=c2sc(=Cc3cc(Cl)c(OCC(=O)O)c(Cl)c3)c(=O)n2C1c1cccc(OC)c1 (stereo not given)
inactive: Potency [1] | Potency [2] | Potency [3] | Potency [4] | Potency [5]

C[C@@H]1CC=C[C@H]2[C@H]1C(=O)N(Cc1ccccc1)[C@H]2c1ccc(C(F)(F)F)cc1
inactive: Potency [1] | activation [2] -4.74% [at 17.1 µM, percent relative to cAMP agonist control] | Potency [3] | activity change, negative = inhibition [4] -9.3% [at 30.8 µM] | activation [5] 7.88% [at 30.8 µM]

Oc1c(C(Nc2nccs2)c2ccc(C(F)(F)F)cc2)ccc2cccnc12 (stereo not given)
inactive: Potency [1] | activation [2] -2.43% [at 17.1 µM, percent relative to cAMP agonist control] | Potency [3] | activity change, negative = inhibition [4] -18% [at 30.8 µM] | activation [5] 3.72% [at 30.8 µM]

CC(C)(C)c1ccc(C(=O)N/C(=C\c2cccc([N+](=O)[O-])c2)C(=O)Nc2cccc(C(=O)O)c2)cc1
inactive: Potency [1] | activation [2] 8.06% [at 17.1 µM, percent relative to cAMP agonist control] | Potency [3] | activity change, negative = inhibition [4] -17.2% [at 30.8 µM] | activation [5] 22.2% [at 30.8 µM]

O=C(NCc1cccc(Cl)c1)c1ccc(S(=O)(=O)Nc2cccc(C(F)(F)F)c2)cc1
inactive: Potency [1] | Potency [2] | Potency [3] | Potency [4] | Potency [5]

Cc1nnc2ccc(-c3ccc(NC(=O)Cc4cccs4)cc3)nn12
inactive: Potency [1] | activation [2] -1.11% [at 17.1 µM, percent relative to cAMP agonist control] | Potency [3] | activity change, negative = inhibition [4] -8.86% [at 30.8 µM] | activation [5] 9.02% [at 30.8 µM]

Source: PubChem BioAssay (NCATS)
